Screening results: PubChem, National Center for Advancing Translational Sciences (NCATS)
A selection: hits, their analogues and other compounds. The true share with any hit is near 7.6%.
SW480 rereplic: DNA re-replication induction in SW480 cells | SW480 DNA re-replication, Hoechst DNA content imaging, 48 h | Potency, µM (highest dose often 46.1 µM), for the others: at the top dose re-replication activation, most hits filed as activators | 1.8% of 340,000 active | AID 624297; note: potency is the fitted concentration of half-maximal effect; % of control where 0% means no effect; nearly all actives have a fitted effect of over 55% in size
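Quantitative HTS format with DMSO vehicle controls; 48 hr drug incubation at 37 C, then 40 min Hoechst staining and scanning imager measurement at 405 nm excitation.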
MCF10A rerep: DNA re-replication induction in MCF 10a cells | MCF 10A DNA re-replication, Hoechst nuclear intensity, 48 h | Potency, µM (titrated, usually from 46.1 µM), for inactives: at the top dose activity, positive = re-replication, hits mostly activators | 2.9% of 350,000 active; note: potency is the fitted concentration of half-maximal effect; % of control where 0% means no effect; nearly all actives have a fitted effect of over 50% in size
KCNH2 3.1 block: inhibitors of human KCNH2 3.1 potassium channel isoform | activity change, % (tested at about 1.8 µM) | U2OS KCNH2 3.1, thallium flux FluxOr; hits give low values | AID 720553 | 0.95% of 340,000 active;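 active = maximum activity change below -70%; inconclusive = maximum activity change from -70% to -50%; inactive = maximum activity change above -50%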;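 note: thallium influx rate constant from kinetic fluorescence after stimulation buffer; % is set by controls: 0 for no effect and ±100 for the full control effect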
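Thallium flux read-out: FluxOr dye with Red40 quencher in HBSS/HEPES, 45 min at RT. Rate constants from kinetic reads were normalized to positive and negative DMSO controls. Cells: U2OS virally expressing the 3.1 isoform.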
KB-V1 cytotox: KB-V1 MDR subline cytotoxicity. KB-V1 MDR cells viability, CellTiter-Glo, 72 h. Potency, µM (doses to about 46.1 µM), usual class: cytotoxic. 3.4% of 400,000 active. AID 1347076; note: potency is the fitted concentration of half-maximal effect; % is set by controls: 0 for no effect and ±100 for the full control effect; nearly all actives have a fitted effect of over 60% in size
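In this primary screen, KB-V1 cells overexpressing P-gp are incubated with library compounds (lowest to highest concentration) for 72 h at 37 degrees C before a luminescent ATP viability read.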
KB-3-1 tox: KB-3-1 parental cell cytotoxicity; KB-3-1 viability, CellTiter-Glo ATP luminescence, 72 h; Potency, µM (titrated, usually from 46.1 µM), usual class: cytotoxic; 1.4% of 400,000 active; AID 1347075; note: potency is the fitted concentration of half-maximal effect; % is set by controls: 0 for no effect and ±100 for the full control effect; nearly all actives have a fitted effect of over 60% in size
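Multi-concentration cytotoxicity screen in KB-3-1 cells grown in DMEM lacking phenol red with 10% FBS. After 72 h at 37 °C with compound, ATP-dependent luminescence was recorded.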
hERG WT inh: inhibitors of human wildtype KCNH2 potassium channel | AID 720551 | activity change, % at 1.84 µM | U2OS, BacMam KCNH2, thallium flux FluxOr; hits give low values | 0.37% of 340,000 active;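 active = maximum activity change below -70%; inconclusive = maximum activity change between -70% and -50%; inactive = maximum activity change above -50%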; note: % is set by controls: 0 for no effect and ±100 for the full control effect
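U2OS cells were transduced with wild-type KCNH2 virus (2.03 x 10^8 / mL) for 4 h at room temperature, then cultured overnight at 37 C. Thallium flux was read with FluxOr dye. Rate constants were normalized to DMSO controls.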
* = called active by the depositor; i = inactive; ? = inconclusive; nt = no result shown; ! = not confirmed by another sample; [ ] = another dose, or the depositor's remark. Unless noted, calls come from the whole dose curve; as a rule, active = well fitted curve in the direction sought with a large enough effect; inconclusive = small, poorly fitted or top-dose-only effect, or another doubt; inactive = no such curve, though single readings can be large; an effect the other way counts as inactive or inconclusive.

SMILES	SW480 rereplic	MCF10A rerep	KCNH2 3.1 block	KB-V1 cytotox	KB-3-1 tox	hERG WT inh
Cc1ccc(-n2ncc3c(SCc4cccc(C)c4)ncnc32)cc1	-1%	1%	3	i	i	-1
O=C(Nc1nc(-c2cccs2)cs1)c1ccc([N+](=O)[O-])o1	7.3µM*	2.9µM*	0	21µM*	6.5µM*	3
Cc1ccccc1NC(=O)COC(=O)C1C2CC3OC(=O)C1C3C2 (stereo unspecified)	-2%	-2%	-1	i	i	-254*
Cc1cc(C)cc(OCC(=O)N(C)CC(=O)Nc2ccc(Cl)c(C(F)(F)F)c2)c1	3%	6.5µM*	-2	i	?	-25
COc1cc2nc(/C=C/c3cc(OC)c(OC)c(OC)c3)sc2cc1SC	?	?	3	10µM*	23µM*	0
O=[N+]([O-])c1ccccc1N/N=C/c1ccccc1	-6%	2%	-83*	i	i	-5
Cc1c(Cc2ccc3c(c2)OCO3)sc(NC(=O)c2ccc3ccccc3c2)c1C(N)=O	-2%	15µM*	-13	i	?	7
CC(=O)Nc1ccc(OC(C)=O)cc1	-5%	7%	nt	nt	nt	nt
C[C@H](CO)N1C[C@H](C)[C@H](CN(C)S(=O)(=O)c2cccs2)Oc2ccc(NC(=O)Nc3ccc4c(c3)OCO4)cc2CC1=O	16µM*	?	23	?	?	0
COC(=O)[C@]12CCCCC=C1N(Cc1cccc3ccccc13)C(=O)[C@H](CC(=O)NCc1cccs1)C2	nt	nt	nt	16µM*	?	nt
O=C(NCc1cccc(Cl)c1)c1cccc(OC2CCN(C(=O)C3CC3)CC2)c1	-6%	?	nt	?	23µM*	20
CCc1cccc(NC(=O)CCc2c(C)nn(-c3ccc(N4CCOCC4)nn3)c2C)c1	-4%	-2%	14	i	i	-1
O=c1[nH]c(-c2ccc(O)cc2)nc2scc(-c3cccs3)c12	12%	7.3µM*	-5	i	i	2
C/C(=N\NC(=O)c1ccccc1O)c1ccc(Br)s1	nt	7%	17	?	i	9
CCOC(=O)N1CCC(n2c(SCC(=O)OCc3ccccc3)nc3ccsc3c2=O)CC1	-1%	1%	-9	i	i	12
Cc1noc(C)c1CSc1nc2ccccc2c(=O)n1-c1ccc(Cl)cc1	?	?	14	23µM*	?	14
CCOC(=O)c1[nH]c(C)c(C(=O)Nc2ccc(Cl)cc2)c1C	1%	-2%	8	i	i	3
O=C(NCCN1CCOCC1)c1cc(Cl)ccc1Cl	-11%	-2%	3	i	i	-1
CCOC(=O)N1CCC(n2c(SCC(=O)NCc3ccco3)nc3ccsc3c2=O)CC1	-1%	21%	nt	2.1µM*	?	-21
Cc1cccc(C(=O)Nc2cccc(NC(=O)c3ccccc3)c2)c1	-2%[9.22 µM]	0%	-28	i	i	6
O=c1cc(-c2ccccc2)[nH]n1-c1ccccc1	?	?	8	i	i	-6
CC(C)NC1CCC(Nc2ccnc3cc(Cl)ccc23)CC1 (stereo unspecified)	?	13%	-22	i	?	3
O=C(N/N=C/c1sc(=O)[nH]c1-[n+]1ccc2ccccc2c1)c1ccccc1[O-]	140%	5%	-3	?	8.2µM*	-17
O=c1c2cc([N+](=O)[O-])cc([N+](=O)[O-])c2[nH]n1-c1ccccc1	-2%	?	-12	0.82µM*	?	2
CCCCC1(COC(=O)CCC(=O)O)C(=O)N(c2ccccc2)N(c2ccccc2)C1=O	0%	10%	10	i	i	7
SMILES	SW480 rereplic	MCF10A rerep	KCNH2 3.1 block	KB-V1 cytotox	KB-3-1 tox	hERG WT inh
COCCn1c(SCC(=O)Nc2nc(C)c(Cl)cc2Cl)nc2ccccc21	-7%	17%	-7	?	i	2
Cn1c(NCc2cccnc2)nc2c1c(=O)n(Cc1ccccc1F)c(=O)n2C	-8%	-4%	16	15µM*	?	-5
CCn1c2ccccc2c2cc(NC(=O)c3ccc(=O)oc3)ccc21	?	16µM*	-3	i	i	-3
Cc1ccc(N2C(=O)CSC23C(=O)N(CC(=O)Nc2ccccc2F)c2ccccc23)cc1C (stereo unspecified)	nt	nt	nt	?	i	nt
CC(=O)c1ccc(S(=O)(=O)N2CCCC(N(C)CCc3ccccc3)C2)cc1 (stereo unspecified)	0%	1%	-94*	i	?	?
CCc1nnc(NC(=O)c2ccc(COc3ccccc3)o2)s1	-2%	13%	-5	15µM*	i	-24
COc1ccc(COC(=O)c2cc([N+](=O)[O-])ccc2N2CCOCC2)cc1F	?	21%	-16	0.073µM*	0.13µM*	-1
O=C(N/N=C/c1ccco1)C(O)c1ccccc1 (stereo unspecified)	3%	2%	11	i	i	-2
Cn1c(N)c(C(=O)COC(=O)c2ccc(Cl)c(S(=O)(=O)N3CCCCC3)c2)c(=O)n(C)c1=O	22%	?	5	21µM*	i	-9
COc1cc(C2NCC(c3ccc(Cl)cc3Cl)c3c2[nH]c2ccccc32)cc(OC)c1OC (stereo unspecified)	?	18µM*	-18	?	18µM*	7
COc1ccc(NC(=O)c2cccc(OC(=S)N3CCOCC3)c2)cc1	-7%	-2%	1	16µM*	i	-6
Cc1c(O)ccc2c3c(c(=O)oc12)CCC(C)C3 (stereo unspecified)	4%	5%	-13	?	i	-1
N/C(=N\c1nc2c(c(=O)[nH]1)CCCC2)Nc1ccccc1Sc1ccccc1	1%	-13%	-5	i	i	3
Cc1onc(-c2ccccc2)c1C(=O)NC(=S)NNC(=O)c1ccc(O)cc1O	-2%	?	21	3.3µM*	4.6µM*	-1
Cc1ccc(NC(=O)CSc2nc3nc(C)c(Br)cc3[nH]2)cc1F	-5%	?	2	i	i	19
COc1ccccc1C1C(C(=O)Nc2ccccc2)=C(C)Nc2nc(-c3ccccc3)nn21 (stereo unspecified)	nt	nt	nt	i	i	nt
CCCN1CCN(c2ncnc3c2nnn3Cc2ccccc2)CC1	21µM*	?	0	16µM*	?	0
Cc1nc(Nc2ccc(Cl)c(Cl)c2)sc1C(=O)Nc1ccccc1	28%	23µM*	-11	i	?	3
CN(C)/C=C1\Oc2ccc3ccccc3c2C1=O	3%	3%	2	?	i	4
CCCC1=Nc2cc(C(=O)NCc3ccc(OC)cc3)ccc2Sc2ccc(C)cc21	nt	nt	nt	?	i	nt
CCC(=O)Nc1nonc1-c1nc2ccccc2n1Cc1ccccc1	8%	?	-7	?	?	9
